Sampled rows, rich in hits. Any-hit rate of the full collection: about 11%.
PLK1 PBD block: qHTS for Inhibitors of PLK1-PDB (polo-like kinase 1 - polo-box domain): Primary Screen; Serine/threonine-protein kinase PLK1 (Homo sapiens), P53350; Plk1 PBD binding of FITC phosphopeptide, fluorescence polarization; Potency, µM, for the others: max response, negative = inhibition, most hits filed as inhibitors; 2.8% of 360,000 active; further: series mostly up to about 57 µM; on the % scale 0 is the no-effect control and ±100 the full control effect; nearly all actives have a fitted effect of over 65% in size
VDR inhibitor: Inhibitors of the vitamin D receptor (VDR): qHTS. Vitamin D3 receptor (Homo sapiens), P11473. VDR-SRC2-3 peptide fluorescence polarization, 2 h. Potency, µM, for inactives: max response, negative = inhibition, most hits filed as inhibitors. 0.93% of 400,000 active; further: on the % scale 0 is the no-effect control and ±100 the full control effect
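Signal is fluorescence polarization, reporting how far test compounds block the interaction of VDR with the SRC2-3 coregulator peptide after a 2 h room-temperature incubation.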
HP1b chromo inh: HTS for Inhibitors of HP1-beta Chromodomain Interactions with Methylated Histone Tails | Potency, µM (series often up to 114 µM), inactives show top-dose activity change, negative = inhibition, most hits filed as inhibitors | AID 540317, 2011 | 0.56% of 390,000 active | Chromobox protein homolog 1 (Homo sapiens), P83916 | AlphaScreen HP1-beta / biotin-H3K9me3 peptide binding; further: nearly all actives have a fitted effect of over 70% in size
Target sequence (P83916 whole entry, looked up): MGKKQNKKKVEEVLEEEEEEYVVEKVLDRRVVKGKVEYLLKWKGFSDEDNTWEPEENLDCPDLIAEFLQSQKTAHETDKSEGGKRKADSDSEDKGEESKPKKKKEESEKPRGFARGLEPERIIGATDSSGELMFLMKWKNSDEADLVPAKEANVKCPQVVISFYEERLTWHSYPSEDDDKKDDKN
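HP1-beta protein (50 nM final) preincubated 30 min at room temperature with biotinylated H3(1-18)K9me3 peptide (50 nM) in PBS pH 7.4, 0.01% Tween-20, then compound added for 30 min. AlphaScreen streptavidin donor/nickel chelate acceptor beads (10 ug/mL final), 30 min dark, luminescence read.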
G9a inh: qHTS Assay for Inhibitors of Histone Lysine Methyltransferase G9a. Histone-lysine N-methyltransferase EHMT2 (Homo sapiens), Q96KQ7. 8.8% of 350,000 active. AID 504332, 2011. G9a H3K9 monomethylation, AlphaScreen, 2 h. Potency, µM (top dose mostly 102 µM), without a hit: at the top dose activity, negative = inhibition, actives largely listed as inhibitors; further: on the % scale 0 is the no-effect control and ±100 the full control effect; nearly all actives have a fitted effect of over 75% in size
Target sequence (Q96KQ7 913-1193 limits assumed): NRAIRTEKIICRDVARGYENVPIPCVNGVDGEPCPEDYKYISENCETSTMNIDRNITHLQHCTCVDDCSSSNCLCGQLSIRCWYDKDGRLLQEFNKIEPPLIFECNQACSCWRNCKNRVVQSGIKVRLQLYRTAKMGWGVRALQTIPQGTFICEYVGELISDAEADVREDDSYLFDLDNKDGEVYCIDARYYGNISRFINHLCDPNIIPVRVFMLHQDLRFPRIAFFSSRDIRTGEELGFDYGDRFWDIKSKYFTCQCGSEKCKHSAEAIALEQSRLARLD
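Using a bead-based AlphaScreen, monomethylated H3K9 product from 2 h room-temperature reactions (G9a 20 nM, peptide 500 nM, SAM 20 uM) was detected with 0.5 ug/mL rabbit anti-H3K9me1 antibody.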
BAZ2B block: qHTS Assay for Inhibitors of BAZ2B | 4.4% of 360,000 active | Potency, µM (top dose mostly 114 µM), for the others: top-dose activity change, negative = inhibition, most hits filed as inhibitors | AlphaScreen BAZ2B-H3K14Ac peptide displacement | AID 504333, 2011; further: on the % scale 0 is the no-effect control and ±100 the full control effect; nearly all actives have a fitted effect of over 60% in size
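AlphaScreen luminescence quantifies BAZ2B engagement of H3K14Ac peptide; the protein and biotinylated peptide are both at 50 nM final, buffer PBS pH 7.4 with 0.01% Tween-20, all steps at room temperature.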
JMJD2A Tudor: qHTS Assay for Inhibitors of JMJD2A-Tudor Domain; AID 504339, 2011; AlphaScreen JMJD2A-Tudor / H3K4me3 peptide binding; Potency, µM (doses to about 114 µM), for inactives: at the top dose activity change, negative = inhibition, actives largely listed as inhibitors; 4.4% of 390,000 active; further: on the % scale 0 is the no-effect control and ±100 the full control effect; nearly all actives have a fitted effect of over 50% in size
* marks the source's active call; other numbers are inactive results; ? = inconclusive; . = no result given; ! = repeats disagree; [ ] = remark or other dose. The call rests on the fitted dose curve; in most records, active means well fitted curve in the direction sought with a large enough effect; inconclusive means small, poorly fitted or top-dose-only effect, or another doubt; inactive means no such curve, though single readings can be large; an effect the other way counts as inactive or inconclusive. Potency means the concentration at half of the fitted maximal effect.

SMILES | PLK1 PBD block | VDR inhibitor | HP1b chromo inh | G9a inh | BAZ2B block | JMJD2A Tudor
COCc1[nH]c(=S)c(C#N)cc1C(=O)OC | ? | ? | ? | -137%[59 µM] | -8% | 22µM*
COc1ccccc1NC(=O)C1=C(C)Nc2ncnn2C1c1ccc[nH]1 (stereo not drawn) | . | 8% | 17%[57 µM] | -44%[59 µM] | ? | 56µM*
O=C(Nc1ccc(Oc2ccccc2)nc1)C1CCCCN1Cc1ccc(O)cc1 (stereo not drawn) | . | . | . | -14% | -18% | .
Cc1ccccc1NC(=O)CNc1ccccc1C(=O)NCc1ccco1 | -6% | -6% | 19% | 40µM* | -26% | -30%
CCN(CC)S(=O)(=O)c1ccc(N2CCCC2)c(NC(=O)c2ccc(OC)cc2OC)c1 | 0% | 0% | 18% | 28µM* | -32% | -32%
NNc1nnc(-c2ccccc2)c(-c2ccccc2)n1 | -9% | -15% | 4% | ? | 79µM* | ?
C=CCNC(=O)c1ccc(Cn2c(=S)[nH]c3cc4c(cc3c2=O)OCO4)cc1 | -16% | 11% | 8% | 12%[59 µM] | -9% | ?
Cc1ccc(S(=O)(=O)c2c(N)n(CCCN(C)C)c3nc4ccccc4nc23)cc1 | 2% | -8% | 53% | -9%[12.7 µM] | 4% | 21%
Cc1cc(C)cc(NC(=O)CSc2oc(-c3cccs3)nc2S(=O)(=O)c2ccccc2)c1 | . | 4% | 48% | -2%[59 µM] | 32% | -7%
CC1=C(C(=O)OCc2ccccc2)C(c2ccc(N(C)C)cc2)NC(=O)N1 (stereo not drawn) | 1% | -9% | -24% | 10µM* | ? | ?
Cn1c(CNS(=O)(=O)c2ccc(Cl)cc2)n[nH]c1=S | -6% | -18% | 33% | ? | 9% | 6.3µM*
Cc1nn2c(=O)cc(COC(=O)c3ccccc3NC(=O)C(C)Oc3ccccc3)nc2s1 (stereo not drawn) | . | 21% | 40% | ? | -8% | 6%
CCn1c2ccccc2c2cc(NC(=O)c3ccc(Br)o3)ccc21 | ? | 50µM* | ? | 11µM* | ? | 20µM*
CC(C)(C)OC(=O)Cc1nnc(C(C(=O)OCc2ccccc2)c2ccccc2)s1 (stereo not drawn) | . | . | . | . | . | -8%
CC1=C(C(=O)Nc2cccc(C(F)(F)F)c2)C(c2ccccn2)n2ncnc2N1 (stereo not drawn) | . | -1% | 5%[57 µM] | 20µM* | ? | 50µM*
COc1cc(OC)c(OC)cc1CN1CCN(Cc2cccc(F)c2)CC1 | -5% | -7% | -15% | ? | -31% | 56µM*
CCc1nc2ccc(C(=O)N(C)Cc3ccco3)cn2c1N(CC)Cc1cccc(Br)c1 | -5% | . | . | . | . | .
COc1ccc(OC)c2nc3c(C(=O)NCCN(C)C)cccc3nc12 | -9% | -11% | -5% | . | . | -31%
O=C(c1c(F)c(F)c(F)c(F)c1F)N1CCN(c2cccc(C(F)(F)F)c2)CC1 | 6µM* | ? | ? | ? | 0% | 14µM*
O=C(Nc1ccc(N2CCOCC2)cc1)Nc1ccc(Cl)c(Cl)c1 | -5% | -11% | 20% | 7.1µM* | -10% | -32%
Cc1ccc(S(=O)(=O)NCC(c2ccc(N(C)C)cc2)N2CCCC2)cc1 (stereo not drawn) | . | 15% | ? | ? | ? | ?
O=C(CSc1nnc(SCc2cccc3ccccc23)s1)N/N=C/c1c[nH]c2ccccc12 | -6% | -18% | 11% | ? | -7% | -30%
O=C(NCc1ccc(Cl)cc1)c1ccc2c(Cl)c3c(nc2c1)CCCC3 | . | -15% | 19% | 8%[59 µM] | -12% | -15%
COc1ccc(O)c(/C=N/NC(=S)Nc2cccnc2)c1 | -9% | -12% | 10% | ? | . | 25µM*
O=C(NCc1ccccc1Cl)[C@H]1CCCN1C(=O)[C@H]1CCCN1C(=O)c1ccc(Cl)cc1 | 0% | . | . | . | . | .
SMILES | PLK1 PBD block | VDR inhibitor | HP1b chromo inh | G9a inh | BAZ2B block | JMJD2A Tudor
Cc1ccc(OC(C)C(=O)N/N=C/c2ccccn2)cc1 (stereo not drawn) | -2% | 11% | 39% | 1.4µM* | 71µM* | -9%
CCOc1ccccc1C(=O)N1CCc2cc(OC)c(OC)cc2C1COc1ccc2c(C)cc(=O)oc2c1 (stereo not drawn) | . | -10% | 3% | ? | -13% | -20%
CCCCn1c(N)c(N(CC(C)C)C(=O)C2CC(=O)N(c3ccccc3C(C)CC)C2)c(=O)[nH]c1=O (stereo not drawn) | 5% | -10% | 43% | 79µM* | 9% | 4%
COc1cc(-c2ccc3ncnc(NCc4nc(C)cs4)c3c2)cc(OC)c1OC | . | . | . | . | . | -33%
NCCCC[C@@H](C(=O)N1CCNCC1)n1cc(CN)nn1 | -2% | -13% | 32% | 16%[2.33 µM] | -2% | -8%
NS(=O)(=O)c1ccc(CCNC(=O)c2ccccc2-c2ccccc2)cc1 | -4% | -11% | 40% | ? | -5% | 0%
Cc1ccc(S(=O)(=O)N2[C@@H](c3cccc(Cl)c3)C(C(=O)O)=CC[C@H]2c2ccc(Cl)cc2)cc1 | 27µM* | -19% | 26% | 11%[2.33 µM] | 9% | -24%
CCOC(=O)C1=C(C#N)C(C(=O)OCC)c2ncccc21 (stereo not drawn) | 3.4µM* | . | . | . | . | .
CN(Cc1ccon1)C(=O)C1CCC(=O)N(Cc2ccc(Cl)cc2)C1 (stereo not drawn) | 8% | -20% | 32% | 25% | -16% | 5%
N#CCCn1cnc2c1NC=NC2Cl (stereo not drawn) | . | 11% | . | . | . | .
Cc1ccc(N2C(=O)[C@@H]3[C@H](C2=O)[C@H]2C=CC=NN2[C@@H]3C(=O)Nc2ccc(Cl)cc2)cc1 | ? | -20% | 2% | 3.2µM* | 50µM* | -8%[57.1 µM]
COC(=O)CS(=O)(=O)c1nc2ccccc2nc1N1CCCCC1 | . | -14% | 39% | 0%[59 µM] | 15% | 8%
Cc1ccccc1OCc1nc2ccccc2[nH]1 | 27µM* | -10% | -24% | 18% | -15% | ?
COc1ccc2c(c1)N(C[C@H](C)CN(C)C)c1ccccc1S2 | 0% | 3% | -16% | . | . | ?
Cc1ccc(C)c(OCCC(=O)Nc2ccc3c(c2)OCO3)c1 | 4% | -5% | 14% | 32%[12.7 µM] | -29% | -8%

Screens: PubChem, National Center for Advancing Translational Sciences (NCATS)
